# Results published in PubChem BioAssay AID1159580 (chemical genetic matrix, 2015).
# Out of some 5,500 compounds screened, about 2,000 (36%) were called active. About 18% were inconclusive and are not listed. Some of the results follow. Unmarked numbers belong to inactive results. Rule as the data show it: active = normalized growth mostly below about 0.91 (no sharp cut-off); inconclusive = no clear call, values can overlap the other calls; inactive = mostly above about 0.92.
# Assay: chemical genetic growth profiling, strain panel (AID 1159580);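 also: tested at 20 µM; growth read once vehicle control cultures reached saturation at 30 °C; 1 = growth at the plate median or of vehicle wells; lower values mean less growth of the strain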
# Settings: S. cerevisiae deletion strains, growth OD
# [1] = locus YJR075W, strain HOC1, hits give low values
# [2] = locus YMR307W, strain GAS1, hits give low values
structure (smiles),measurement,setting,value
C[C@]12CCC3C(CC[C@H]4C[C@H](O)CC[C@]34C)C1CC[C@@H]2O (stereo partly drawn),normalized growth,"locus YBR021W, strain FUR4, hits give low values",0.803 (active)
same,normalized growth,"locus YBR229C, strain ROT2, hits give low values",1.01
same,normalized growth,"locus YCL029C, strain bik1, hits give low values",0.948
same,normalized growth,"locus YDL035C, strain GPR1, hits give low values",0.883
same,normalized growth,"locus YDL074C, strain BRE1, hits give low values",0.929
same,normalized growth,"locus YDL101C, strain DUN1, hits give low values",0.938
same,normalized growth,"locus YDL185W, strain tfp1, hits give low values",0.978
same,normalized growth,"locus YDL192W, strain arf1, hits give low values",0.965
same,normalized growth,"locus YDR101C, strain arx1, hits give low values",0.991
same,normalized growth,"locus YDR162C, strain NBP2, hits give low values",0.628 (active)
same,normalized growth,"locus YDR318W, strain mcm21, hits give low values",0.948
same,normalized growth,"locus YDR388W, hits give low values",0.994
same,normalized growth,"locus YDR502C, strain sam2, hits give low values",0.899 (active)
same,normalized growth,"locus YER110C, hits give low values",1.01
same,normalized growth,"locus YER155C, strain BEM2, hits give low values",1.01
same,normalized growth,"locus YER167W, strain BCK2, hits give low values",1.02
same,normalized growth,"locus YGL078C, strain dbp3, hits give low values",0.844 (active)
same,normalized growth,"locus YGL086W, strain mad1, hits give low values",0.951
same,normalized growth,"locus YGL248W, strain PDE1, hits give low values",0.882 (active)
same,normalized growth,"locus YGR078C, strain PAC10, hits give low values",0.908
same,normalized growth,"locus YGR135W, strain pre9, hits give low values",0.858 (active)
same,normalized growth,"locus YGR252W, strain gcn5, hits give low values",0.756 (active)
same,normalized growth,"locus YHR079C, strain IRE1 (second series), hits give low values",1.01
same,normalized growth,"locus YHR094C, strain hxt1, hits give low values",1
same,normalized growth,"locus YHR129C, strain ARP1, hits give low values",0.968
same,normalized growth,"locus YHR200W, strain rpn10, hits give low values",0.987
same,normalized growth,"locus YIL066C, strain RNR3, hits give low values",1
same,normalized growth,"locus YIL073C, strain SPO22, hits give low values",0.875
same,normalized growth,"locus YIL125W, strain kgd1, hits give low values",0.993
same,normalized growth,"locus YIR030C, strain dcg1, hits give low values",0.991
same,normalized growth,"locus YJL095W, strain BCK1, hits give low values",0.721 (active)
same,normalized growth,"locus YJL134W, strain LCB3, hits give low values",1.01
same,normalized growth,"locus YJL168C, strain set2, hits give low values",1
same,normalized growth,"locus YJL187C, strain SWE1 (second series), hits give low values",0.882
same,normalized growth,[1],0.981
same,normalized growth,"locus YKL009W, strain mrt4, hits give low values",0.813 (active)
same,normalized growth,"locus YKL068W, hits give low values",0.988
same,normalized growth,"locus YKL085W, strain MDH1 (second series), hits give low values",1.01
same,normalized growth,"locus YKL085W, strain MDH1, hits give low values",1.01
same,normalized growth,"locus YKL190W, strain CNB1, hits give low values",1.02
same,normalized growth,"locus YKR001C, strain vps1, hits give low values",0.83 (active)
same,normalized growth,"locus YLR039C, strain RIC1, hits give low values",0.538 (active)
same,normalized growth,"locus YLR058C, strain SHM2, hits give low values",0.944
same,normalized growth,"locus YLR102C, strain apc9, hits give low values",1
same,normalized growth,"locus YLR262C, strain YPT6, hits give low values",0.421 (active)
same,normalized growth,"locus YLR268W, strain sec22, hits give low values",0.974
same,normalized growth,"locus YLR330W, strain CHS5, hits give low values",0.891 (active)
same,normalized growth,"locus YLR342W, strain FKS1 (second series), hits give low values",0.814
same,normalized growth,"locus YLR371W, strain rom2, hits give low values",1.05
same,normalized growth,"locus YLR418C, strain cdc73, hits give low values",0.894
same,normalized growth,"locus YML016C, strain PPZ1, hits give low values",0.989
same,normalized growth,"locus YML032C, strain rad52, hits give low values",0.924
same,normalized growth,"locus YML124C, strain tub3, hits give low values",1.01
same,normalized growth,"locus YMR078C, strain ctf18, hits give low values",0.988
same,normalized growth,"locus YMR223W, strain ubp8, hits give low values",0.936
same,normalized growth,[2],0.798
same,normalized growth,"locus YNL067W, strain RPL9B, hits give low values",0.876
same,normalized growth,"locus YNL233W, strain BNI4, hits give low values",0.904
same,normalized growth,"locus YNL250W, strain rad50, hits give low values",0.912
same,normalized growth,"locus YNL271C, strain bni1, hits give low values",0.942
same,normalized growth,"locus YNL298W, strain CLA4, hits give low values",0.893 (active)
same,normalized growth,"locus YNL307C, strain MCK1, hits give low values",0.885 (active)
same,normalized growth,"locus YNR052C, strain pop2, hits give low values",0.884 (active)
same,normalized growth,"locus YOL006C, strain TOP1, hits give low values",0.926
same,normalized growth,"locus YOL012C, strain htz1",1.56
same,normalized growth,"locus YOL147C, strain pex11, hits give low values",1.01
same,normalized growth,"locus YOR061W, strain CKA2, hits give low values",0.985
same,normalized growth,"locus YOR069W, strain VPS5, hits give low values",0.957
same,normalized growth,"locus YOR136W, strain idh2, hits give low values",0.984
same,normalized growth,"locus YOR144C, strain elg1, hits give low values",0.994
same,normalized growth,"locus YOR184W, strain ser1, hits give low values",0.82 (active)
same,normalized growth,"locus YOR316C, strain cot1, hits give low values",0.992
same,normalized growth,"locus YPR119W, strain clb2, hits give low values",0.992
same,normalized growth,"locus YPR141C, strain kar3, hits give low values",1.02
same,normalized growth,"locus YPR163C, strain tif3, hits give low values",0.844 (active)
same,normalized growth,"locus YPR167C, strain met16, hits give low values",0.956
same,normalized growth,"strain wtn01, hits give low values",0.961
C[C@]12CC[C@H]3[C@@H](CCC4C[C@H](O)CC[C@@]43C)[C@@H]1CC[C@@H]2O (stereo partly drawn),normalized growth,"locus YAL013W, strain DEP1, hits give low values",0.946
same,normalized growth,"locus YAL040C, strain CLN3, hits give low values",1.02
same,normalized growth,"locus YCL061C, strain MRC1 (second series), hits give low values",1
same,normalized growth,"locus YDR363W, strain ESC2, hits give low values",0.987
same,normalized growth,"locus YER002W, strain NOP16, hits give low values",1
same,normalized growth,[1],1.06
same,normalized growth,"locus YMR263W, strain SAP30, hits give low values",1.03
same,normalized growth,[2],0.977
same,normalized growth,"locus YNL128W, strain TEP1, hits give low values",1.03
same,normalized growth,"locus YNL175C, strain NOP13, hits give low values",1.02
same,normalized growth,"locus YNL197C, strain WHI3, hits give low values",0.964
same,normalized growth,"locus YNL224C, strain SQS1, hits give low values",1.01
same,normalized growth,"locus YNL322C, strain KRE1, hits give low values",1.02
same,normalized growth,"locus YOR083W, strain WHI5 (second series), hits give low values",0.966
same,normalized growth,"locus YPL055C, strain LGE1, hits give low values",1.03
same,normalized growth,"locus YPL241C, strain CIN2, hits give low values",1.03
